# FLuc counter = firefly luciferase modulation, counter-screen for miR-21 project; purified FLuc, Km substrates, luminescence inhibition; Potency, µM (top dose mostly 57.5 µM), for the others: top-dose activity change, negative = inhibition, actives largely listed as inhibitors; hit rate 6.9% among 360,000; AID 588342;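 further: plate controls were vehicle for no effect and reference inhibitor for full effect; nearly all actives have a fitted effect of over 55% in size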
# Target sequence (P08659 whole entry, looked up): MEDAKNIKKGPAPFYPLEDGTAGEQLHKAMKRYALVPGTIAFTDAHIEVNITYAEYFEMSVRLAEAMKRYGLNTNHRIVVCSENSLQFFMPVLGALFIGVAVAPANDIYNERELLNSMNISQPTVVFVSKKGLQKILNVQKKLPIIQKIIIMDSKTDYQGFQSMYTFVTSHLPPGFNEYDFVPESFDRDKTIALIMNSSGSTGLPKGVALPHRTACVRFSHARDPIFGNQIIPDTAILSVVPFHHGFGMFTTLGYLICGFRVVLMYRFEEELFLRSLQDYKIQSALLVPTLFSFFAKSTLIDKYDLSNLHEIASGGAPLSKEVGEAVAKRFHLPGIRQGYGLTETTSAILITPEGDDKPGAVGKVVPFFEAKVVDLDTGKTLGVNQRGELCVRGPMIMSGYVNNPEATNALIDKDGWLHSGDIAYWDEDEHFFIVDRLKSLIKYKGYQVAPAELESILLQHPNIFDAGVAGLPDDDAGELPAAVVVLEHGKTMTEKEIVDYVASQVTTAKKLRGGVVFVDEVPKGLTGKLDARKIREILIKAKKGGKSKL
#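 Purified P. pyralis luciferase (10nM final) with 10uM D-luciferin and 10uM ATP (Km levels) in 50mM Tris acetate pH 7.5, 10mM Mg acetate, 0.01% Tween-20, 0.05% BSA; qHTS 6-point titration, ~60 µM downward; luminescence read.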
# ELG1 DNA repair = ELG1-dependent DNA repair inhibition; Potency, µM (series often up to 46.1 µM), for the others: at the highest dose activity change, negative = inhibition, usual class: inhibitors; HEK293T ELG1-luciferase reporter, luminescence, 16 h; DNA damage induced by 5-fluorouridine; AID 504467; hit rate 2.3% among 330,000; further: on the % scale 0 is the no-effect control and ±100 the full control effect; nearly all actives have a fitted effect of over 55% in size
#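 Reporter activity after DNA damage by 5-fluorouridine is monitored. Compound-treated cells incubate 16 hr at 37 °C, then ONE-Glo is added for 30 min before luminescence reading.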
# ELG1 genotoxic = inducers of genotoxicity in HEK293T ELG1-luciferase cells | HEK293T ELG1-luciferase reporter, luminescence, 16 h | hit rate 1.3% among 330,000 | Potency, µM (highest dose often 46 µM), for the others: at the highest dose activity change, positive = activation, actives largely listed as activators | AID 504466; further: % of control where 0% means no effect; nearly all actives have a fitted effect of over 60% in size
#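 After overnight (16 hr) compound treatment at 37 °C, ELG1-luciferase HEK293T cells were lysed with ONE-Glo; luminescence quantified 30 min later at room temperature.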
# Rab9 prom act = activators of Rab9 promoter | Potency, µM (top dose mostly 9.22 µM), inactives show at the highest dose activation, negative = inhibition, hits mostly activators | Huh7 Rab9 promoter-luciferase reporter, luminescence, 24 h | hit rate 2.8% among 320,000 | AID 485297; further: % of control where 0% means no effect; nearly all actives have a fitted effect of over 60% in size
#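 Rab9 promoter-driven luciferase in stably transfected Huh7 cells; 1500 cells/well rested 2 h, exposed to compound in DMSO for 24 h at 37 °C, 5% CO2. Luminescence read 10 min after adding luciferase reagent at ambient temperature.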
# NPC1 prom act = NPC1 promoter activation. Huh7 NPC1 promoter luciferase reporter, 24 h. hit rate 2.4% among 320,000. Potency, µM (series often up to 9.22 µM), inactives show at the top dose activation, actives largely listed as activators; further: % of control where 0% means no effect; nearly all actives have a fitted effect of over 60% in size
#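 Quantitative HTS used a cell-based reporter: Huh7 cells stably bearing the NPC1 promoter upstream of luciferase were treated with compounds for 24 h, and promoter activation was read as luminescence.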
# SMN2 splice up = enhancers of SMN2 splice variant expression. Potency, µM (titrated, usually from 46.1 µM), for inactives: at the highest dose activity change, positive = activation, hits mostly activators. hit rate 2.8% among 210,000. HEK293 SMN2-luciferase splicing reporter, luminescence, 30-36 h; further: % of control where 0% means no effect; nearly all actives have a fitted effect of over 55% in size
#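 HEK293 cells carry an SMN2 […]–luciferase reporter in which exon 7 inclusion puts luciferase in frame. Cells were plated 10-12 h before compound addition, then incubated 30-36 h at 37C. ONE-Glo luminescence was read; sodium butyrate at 4.5 mM final served as control.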
# * marks the source's active call; other numbers are inactive results; ? = inconclusive; . = no result given; [ ] = another dose, or the depositor's remark. Sampled rows, rich in hits. Any-hit rate of the full collection: about 9.2%. The call rests on the fitted dose curve; in most records, active means well fitted curve in the direction sought with a large enough effect; inconclusive means small, poorly fitted or top-dose-only effect, or another doubt; inactive means no such curve, though single readings can be large; an effect the other way counts as inactive or inconclusive. Potency means the concentration at half of the fitted maximal effect.
SMILES,FLuc counter,ELG1 DNA repair,ELG1 genotoxic,Rab9 prom act,NPC1 prom act,SMN2 splice up
COc1cccc2c1Oc1ncccc1N(C(=O)CCC(=O)NCc1ccc(OC(C)C)cc1)C2,-8%,.,.,.,.,.
Cc1ccc(CCNC(=O)c2cn(C)c3ccc(S(=O)(=O)N(C)C4CCCCC4)cc3c2=O)cc1,-2%,.,.,.,.,-1%
COc1ccc(NC(=S)NCc2cccs2)cc1,?,-9%,-1%,4%,-1%,?
O=C(Nc1ccccc1)OCc1cncs1,-11%,?,8%,20%,6%,9%
Cc1cc(=O)[nH]c(N/N=C2/CCCC/C2=C\c2ccccc2)n1,-12%,8.2µM*,-6%,2%,-6%,.
O=C(CSCc1ccccc1)N1CCN(c2ccccc2)CC1,24µM*,?,?,?,?,13µM*
O=C(CSc1nnc(-c2n[nH]c3ccccc23)n1-c1ccccc1)Nc1ccccc1Cl,0%,23µM*,-19%,0%,-4%,-20%
S=C(Nc1ccc2c(c1)OCO2)Nc1ccc2c(c1)OCO2,?,27%,7%,7%,5%,9%
Nc1c(C(=O)c2ccc(Br)cc2)oc2ccccc12,-4%,?,8%,30%,28%,?
Cc1ccc(O)c(Nc2ncnc3ccc([N+](=O)[O-])cc23)c1,1%,13µM*,-20%,4%,20%,.
CCCc1cc(=O)n2[nH]c(-c3ccc(Br)cc3)cc2n1,?,?,17%,3.5µM*,?,11µM*
CCn1ccc2c(OCC(=O)Nc3ccccc3C(F)(F)F)cccc2c1=O,3%,.,.,.,.,.
O=C(/C=C/c1ccccc1)N1CCN(C(=O)c2ccco2)CC1,-10%,18%,-1%,3%,-3%,?
COc1cc(/C=C(\C#N)C(=O)N2CCc3ccccc32)ccc1O,17µM*,11%,0%,-7%,-1%,.
COc1ccc2c(c1)OC/C(=C/c1cccs1)C2=O,0.43µM*,?,12µM*,?,?,.
CCN(CC)CC(=O)Nc1ccc2c(c1)N(C(=O)CN(CC)CC)c1ccccc1CC2,-14%,3%,2%,-4%,11%,14%
Cc1cccc(C(=O)NCc2cn3cccc(C)c3n2)c1,2%,.,.,.,.,.
CC1=NN(c2ccccc2)C(=O)/C1=C\c1cn(-c2ccccc2)nc1C,?,3%,2%,-3%,-4%,5%
Cc1ccc(NC(=O)CSc2n[nH]c(-c3ccncc3)n2)c(C)c1,-4%,4%,4%,2%,-2%,.
CCOC(=O)N1CCC(c2cc(=O)n3[nH]c(-c4ccccc4)cc3n2)CC1,-3%,5%,2%,-1%,0%,9%
CCc1nnc(SCC(=O)Nc2cc(Cl)c(OC)cc2OC)c2cc3oc(C)cc3n12,0%,.,.,.,.,.
Cc1c(NC(=O)CSc2ccc(Cl)cc2)cccc1-c1nc2ncccc2o1,-3%,9.2µM*,-6%,5%,-6%,-36%
COc1cccc(/C=N/Nc2ncnc3scc(-c4ccccc4)c23)c1OC,12µM*,15µM*,-17%,-7%,2%,-10%
Cc1ccc(C)c(Cn2c(=O)n(CCCC(=O)NCc3ccc4c(c3)OCO4)c(=O)c3sccc32)c1,-15%,.,.,.,.,-2%
Nc1cc(C2CCCC2)nn1-c1ccccc1,15µM*,?,?,?,2.2µM*,20µM*
SMILES,FLuc counter,ELG1 DNA repair,ELG1 genotoxic,Rab9 prom act,NPC1 prom act,SMN2 splice up
CCOc1ccc(C(=O)Nc2ccc3c(c2)OCCO3)cc1Br,1.3µM*,.,.,.,.,16µM*
CCc1ccc(OCC2c3cc(OC)c(OC)cc3CCN2C(=S)NCCOC)cc1 (stereo not drawn),-1%,23µM*,0%,-1%,0%,17%
CCc1cc(C(=O)Cc2ccccn2)c(O)cc1O,-4%,?,-4%,-3%,2%,.
COc1cccc(Cn2ncc3c4sc(B(O)O)cc4n(C)c3c2=O)c1,-3%,.,.,-3%,-11%,.
CCc1ccc2nc(N3CCN(C(=O)c4ccco4)CC3)sc2c1,11µM*,.,.,.,.,.
CCOC(=O)CN(C(=O)COc1nc(-c2ccccc2)cc(C)c1C#N)c1ccccc1C,0%,21µM*,0%,-9%,-7%,.
S=C(Nc1ccccc1Cl)N1CCC(c2ccccc2)C1 (stereo not drawn),24µM*,?,?,2.8µM*,3.5µM*,13µM*
COc1ccccc1N1CCN(C(=O)c2ccc(-c3ccccc3)cc2)CC1,24µM*,9%,1%,-3%,-2%,.
CCN(CC)CCCNC(=O)c1c2c(nc3ccccc13)C(=O)N(C1CCCCC1)C2,-4%,.,.,.,.,.
COc1ccc(Cl)cc1NC(=O)CSC1=Nc2ccccc2C2=NC(CCC(=O)NCc3ccc(F)cc3)C(=O)N12 (stereo not drawn),4%,.,.,.,.,2%
COc1ccc(C(CNC(=O)c2oc3ccccc3c2C)N2CCCC2)cc1 (stereo not drawn),21µM*,-13%,-1%,-9%,-3%,.
c1csc(-c2nn3c(-c4ccncc4)nnc3s2)c1,-2%,-11%,0%,-1%,-8%,-9%
COc1cc(SC)ccc1C(=O)NCCOc1ccc(F)cc1,5.4µM*,?,21µM*,?,?,14µM*
Cc1cc(NC(=O)c2ccc(Cl)cc2)c(C(C)C)cc1O,?,-10%,-3%,5%,6%,-6%
O=c1cc(-c2ccccc2)n2c(SCc3cccc([N+](=O)[O-])c3)nnc2[nH]1,-18%,.,.,.,.,.
COc1cccc2c1Oc1nc(-c3ccccc3)nc(SCC(=O)N3CCCCC3)c1C2,-8%,.,.,.,.,2%
O=C(Nc1cccc2c1CCCC2)c1ccco1,-1%,-2%,2%,0%,-1%,10%
CCOc1ccc(NC(=O)CN2C(=O)CC(C)Sc3ccccc32)cc1 (stereo not drawn),-1%,.,.,.,.,-7%
CC(=O)NC(=O)c1ccc(-c2ccc(Cl)cc2)o1,5.4µM*,?,10%,19%,-2%,.
O=C(O)/C=C/C(=O)Nc1ccc(C(=O)c2ccccc2)cc1,3%,?,-2%,-1%,-4%,.
CCN(CC)CCOC(=O)c1ccc(NC(=O)c2cc3c(=O)n(CC)c4ccccc4c3s2)cc1,-5%,.,.,.,.,9%
O=C1COc2cc(S(=O)(=O)CCC(=O)N3CCN(c4cccc(Cl)c4)CC3)c(Cl)cc2N1,-5%,.,.,.,.,.
CCOc1ccc(-c2ccc(SC)nn2)cc1,0.48µM*,?,?,0.32µM*,0.63µM*,0.79µM*
Cc1c(NC(=O)c2ccc3c(c2)OCO3)cccc1-c1nc2ccccc2s1,3.4µM*,-21%,4%,3%,5%,-11%
COc1cccc(/C=N/n2c(N)nc3ccccc32)c1OC,12µM*,?,5%,?,?,?
CCOC(=O)CN1C(=O)S/C(=C\c2ccc3c(c2)OCO3)C1=O,21µM*,25%,11%,-4%,5%,.
COc1ccc(NC(=O)c2c(C)nn(-c3ccccc3)c2Cl)cc1,?,?,3%,16%,22%,.
O=C(COC(=O)COc1ccc2c(c1)CCC2)Nc1ccccc1C(F)(F)F,.,3%,2%,.,.,.
